Assay results from ChEMBL document CHEMBL3988442, “University of Dundee, Small-Polar-MMV Screening Library” (2021).
For some of these results: Entries with a potency or affinity are not part of this list.

Legend:
Design in all cases: scale not given: direction of the effect not stated beside the values
[1] = target: Protein translocase subunit SecA (Escherichia coli (strain K12)) (UniProt P10408); assay: Assay to Identify E. coli SecA ATPase Inhibitors; assay type: functional; details: 30 µM
[2] = target: T1, Ubiquitin-activating enzyme e1, putative (Leishmania donovani (strain BPK282A1)) (UniProt E9BSI1); assay: Leishmania donovani Ubiquitin Activating Enzyme (LdE1); assay type: functional; details: 30 µM
T1 sequence (whole entry): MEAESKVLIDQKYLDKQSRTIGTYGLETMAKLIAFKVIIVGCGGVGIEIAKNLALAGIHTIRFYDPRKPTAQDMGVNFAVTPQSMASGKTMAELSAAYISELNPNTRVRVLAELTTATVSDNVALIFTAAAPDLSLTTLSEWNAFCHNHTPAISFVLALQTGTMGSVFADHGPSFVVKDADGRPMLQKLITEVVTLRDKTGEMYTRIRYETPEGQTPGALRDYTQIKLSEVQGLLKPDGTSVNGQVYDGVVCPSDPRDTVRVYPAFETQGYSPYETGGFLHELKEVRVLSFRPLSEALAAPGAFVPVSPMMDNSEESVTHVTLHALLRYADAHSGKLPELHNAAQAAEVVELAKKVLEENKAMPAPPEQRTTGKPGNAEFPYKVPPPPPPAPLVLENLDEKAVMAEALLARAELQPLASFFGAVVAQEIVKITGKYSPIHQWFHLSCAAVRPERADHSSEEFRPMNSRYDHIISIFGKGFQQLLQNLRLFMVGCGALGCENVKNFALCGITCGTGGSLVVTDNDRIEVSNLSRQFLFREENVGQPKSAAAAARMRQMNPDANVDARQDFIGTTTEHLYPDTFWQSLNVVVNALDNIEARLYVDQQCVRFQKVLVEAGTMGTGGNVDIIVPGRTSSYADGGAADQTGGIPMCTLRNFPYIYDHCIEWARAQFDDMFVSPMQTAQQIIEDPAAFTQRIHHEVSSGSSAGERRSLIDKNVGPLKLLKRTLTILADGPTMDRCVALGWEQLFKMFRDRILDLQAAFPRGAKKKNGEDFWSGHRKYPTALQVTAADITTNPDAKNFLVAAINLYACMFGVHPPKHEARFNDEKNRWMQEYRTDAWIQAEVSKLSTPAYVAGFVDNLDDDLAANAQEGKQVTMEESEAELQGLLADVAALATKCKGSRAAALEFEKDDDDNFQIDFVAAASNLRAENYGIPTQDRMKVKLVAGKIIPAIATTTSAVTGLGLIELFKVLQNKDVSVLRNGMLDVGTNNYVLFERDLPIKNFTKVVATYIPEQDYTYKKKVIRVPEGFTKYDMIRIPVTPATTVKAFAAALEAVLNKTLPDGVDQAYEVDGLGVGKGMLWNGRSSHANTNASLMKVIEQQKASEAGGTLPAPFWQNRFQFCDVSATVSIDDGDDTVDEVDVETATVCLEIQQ

[3] = target: AMP-activated protein kinase, AMPK (Homo sapiens) (UniProt P54646+O43741+P54619+Q9UGJ0+Q9Y478+Q13131+Q9UGI9); assay: AMP-dependent Kinase enzyme assay. An in vitro enzyme assay that detects ADP turnover that is directly proportional to AMPK activity. This uses naive AMPK that is activated during the assay with MK-8722; assay type: functional; details: 30 µM
[4] = target: Sialic acid-binding Ig-like lectin 9 (Homo sapiens) (UniProt Q9Y336); assay: Hs-Siglec9 ALPHAscreen SOP 20170721; details: 10 µM
Chain of Sialic acid-binding Ig-like lectin 9 (Homo sapiens) (Q9Y336 whole entry): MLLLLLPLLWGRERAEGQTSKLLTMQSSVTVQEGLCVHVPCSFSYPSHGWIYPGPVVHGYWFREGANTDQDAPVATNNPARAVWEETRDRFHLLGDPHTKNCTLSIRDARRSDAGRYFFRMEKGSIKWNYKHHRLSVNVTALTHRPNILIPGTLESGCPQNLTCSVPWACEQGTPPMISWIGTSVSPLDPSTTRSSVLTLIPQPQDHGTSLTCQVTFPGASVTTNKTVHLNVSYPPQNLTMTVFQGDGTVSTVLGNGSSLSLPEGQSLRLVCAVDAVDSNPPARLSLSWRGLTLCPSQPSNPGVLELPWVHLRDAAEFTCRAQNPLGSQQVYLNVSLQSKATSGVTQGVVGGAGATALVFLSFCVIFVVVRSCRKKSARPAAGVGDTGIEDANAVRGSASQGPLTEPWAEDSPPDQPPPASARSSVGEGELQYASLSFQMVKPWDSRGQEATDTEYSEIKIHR

Trypanosoma cruzi = assay: Trypanosoma cruzi phosphomannomutase and mannose-1-phosphate guanylyltransferase assay; assay type: functional; details: 10 µM
[5] = target: T2, Arginase-2, mitochondrial (Homo sapiens) (UniProt P78540); assay: in vitro enzyme assay to detect the production of urea directly proportional to the activity of Arginase II; assay type: functional; details: 33.3 µM; note: in the data most compounds retested in dose-response had high values
T2 sequence (whole entry): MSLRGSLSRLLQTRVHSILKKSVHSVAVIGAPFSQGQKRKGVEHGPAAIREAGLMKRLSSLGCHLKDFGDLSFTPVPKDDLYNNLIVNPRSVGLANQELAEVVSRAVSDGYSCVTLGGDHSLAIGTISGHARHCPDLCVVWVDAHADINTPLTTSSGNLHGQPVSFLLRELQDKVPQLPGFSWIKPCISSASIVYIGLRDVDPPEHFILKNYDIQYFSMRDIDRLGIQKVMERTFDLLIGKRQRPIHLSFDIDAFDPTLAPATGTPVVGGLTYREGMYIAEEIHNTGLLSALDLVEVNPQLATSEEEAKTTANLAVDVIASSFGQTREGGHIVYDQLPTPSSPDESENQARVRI

[6] = target: T3, Proteasome subunit beta (Trypanosoma cruzi) (UniProt O96673); assay: Trypanosoma cruzi proteasome chymotrypsin-like activity (TcProtChymo) assay.; note: in the data most compounds retested in dose-response had high values; assay type: functional; details: 9.37 µM
T3 sequence (whole entry): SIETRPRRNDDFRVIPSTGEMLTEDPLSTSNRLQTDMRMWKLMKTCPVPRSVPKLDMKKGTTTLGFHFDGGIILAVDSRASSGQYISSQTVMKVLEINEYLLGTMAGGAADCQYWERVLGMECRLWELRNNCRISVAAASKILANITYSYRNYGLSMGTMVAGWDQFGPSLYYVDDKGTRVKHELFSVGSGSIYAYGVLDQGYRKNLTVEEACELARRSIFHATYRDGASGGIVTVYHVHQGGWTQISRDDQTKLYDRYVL

Homo sapiens = species: Homo sapiens; assay: To identify inhibition of the IFN signalling (Jak-Stat) pathway via expression of an eGFP reporter gene under the control of an IFN-stimulated response element (ISRE) containing MxA promoter.; assay type: functional; details: 30 µM
[7] = target: T4, Tyrosyl-tRNA synthetase, putative (Trypanosoma cruzi (strain CL Brener)) (UniProt Q4DSP6); assay: Trypanosoma cruzi tyrosyl tRNA synthetase (TcYRS) _High Tyrosine SOP; assay type: functional; details: 30 µM; note: in the data most compounds retested in dose-response had high values
T4 sequence (whole entry): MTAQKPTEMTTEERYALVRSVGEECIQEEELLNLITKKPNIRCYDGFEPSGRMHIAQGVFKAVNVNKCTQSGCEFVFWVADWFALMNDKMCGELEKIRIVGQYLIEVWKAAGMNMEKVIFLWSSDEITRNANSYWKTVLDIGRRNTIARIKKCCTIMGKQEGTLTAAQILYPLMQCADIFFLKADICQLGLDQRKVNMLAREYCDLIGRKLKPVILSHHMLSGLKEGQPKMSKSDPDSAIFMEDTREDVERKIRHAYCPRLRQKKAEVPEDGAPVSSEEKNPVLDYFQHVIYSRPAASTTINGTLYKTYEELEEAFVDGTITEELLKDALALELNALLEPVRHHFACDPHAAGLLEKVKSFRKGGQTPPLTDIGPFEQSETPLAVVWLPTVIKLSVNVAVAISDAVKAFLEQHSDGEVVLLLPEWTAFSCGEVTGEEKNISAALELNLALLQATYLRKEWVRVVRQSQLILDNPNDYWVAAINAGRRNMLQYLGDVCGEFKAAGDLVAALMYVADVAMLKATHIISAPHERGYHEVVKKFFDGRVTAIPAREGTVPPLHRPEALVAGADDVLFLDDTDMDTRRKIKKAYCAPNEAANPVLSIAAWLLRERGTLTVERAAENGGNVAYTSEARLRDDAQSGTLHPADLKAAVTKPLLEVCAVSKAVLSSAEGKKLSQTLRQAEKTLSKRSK

[8] = target: T4, Tyrosyl-tRNA synthetase, putative (Trypanosoma cruzi (strain CL Brener)); assay: Trypanosoma cruzi tyrosyl tRNA synthetase (TcYRS) SOP; assay type: functional; details: 30 µM
[9] = target: Chromo domain-containing protein 1 (Saccharomyces cerevisiae (strain ATCC 204508 / S288c) (Baker's yeast)) (UniProt P32657); assay: ScCHD-1 Enzyme Inhibition Assay; assay type: functional; details: 30 µM; note: in the data most compounds retested in dose-response had high values
Chain of Chromo domain-containing protein 1 (Saccharomyces cerevisiae (strain ATCC 204508 / S288c) (Baker's yeast)) (P32657 whole entry, the tested form may be a part): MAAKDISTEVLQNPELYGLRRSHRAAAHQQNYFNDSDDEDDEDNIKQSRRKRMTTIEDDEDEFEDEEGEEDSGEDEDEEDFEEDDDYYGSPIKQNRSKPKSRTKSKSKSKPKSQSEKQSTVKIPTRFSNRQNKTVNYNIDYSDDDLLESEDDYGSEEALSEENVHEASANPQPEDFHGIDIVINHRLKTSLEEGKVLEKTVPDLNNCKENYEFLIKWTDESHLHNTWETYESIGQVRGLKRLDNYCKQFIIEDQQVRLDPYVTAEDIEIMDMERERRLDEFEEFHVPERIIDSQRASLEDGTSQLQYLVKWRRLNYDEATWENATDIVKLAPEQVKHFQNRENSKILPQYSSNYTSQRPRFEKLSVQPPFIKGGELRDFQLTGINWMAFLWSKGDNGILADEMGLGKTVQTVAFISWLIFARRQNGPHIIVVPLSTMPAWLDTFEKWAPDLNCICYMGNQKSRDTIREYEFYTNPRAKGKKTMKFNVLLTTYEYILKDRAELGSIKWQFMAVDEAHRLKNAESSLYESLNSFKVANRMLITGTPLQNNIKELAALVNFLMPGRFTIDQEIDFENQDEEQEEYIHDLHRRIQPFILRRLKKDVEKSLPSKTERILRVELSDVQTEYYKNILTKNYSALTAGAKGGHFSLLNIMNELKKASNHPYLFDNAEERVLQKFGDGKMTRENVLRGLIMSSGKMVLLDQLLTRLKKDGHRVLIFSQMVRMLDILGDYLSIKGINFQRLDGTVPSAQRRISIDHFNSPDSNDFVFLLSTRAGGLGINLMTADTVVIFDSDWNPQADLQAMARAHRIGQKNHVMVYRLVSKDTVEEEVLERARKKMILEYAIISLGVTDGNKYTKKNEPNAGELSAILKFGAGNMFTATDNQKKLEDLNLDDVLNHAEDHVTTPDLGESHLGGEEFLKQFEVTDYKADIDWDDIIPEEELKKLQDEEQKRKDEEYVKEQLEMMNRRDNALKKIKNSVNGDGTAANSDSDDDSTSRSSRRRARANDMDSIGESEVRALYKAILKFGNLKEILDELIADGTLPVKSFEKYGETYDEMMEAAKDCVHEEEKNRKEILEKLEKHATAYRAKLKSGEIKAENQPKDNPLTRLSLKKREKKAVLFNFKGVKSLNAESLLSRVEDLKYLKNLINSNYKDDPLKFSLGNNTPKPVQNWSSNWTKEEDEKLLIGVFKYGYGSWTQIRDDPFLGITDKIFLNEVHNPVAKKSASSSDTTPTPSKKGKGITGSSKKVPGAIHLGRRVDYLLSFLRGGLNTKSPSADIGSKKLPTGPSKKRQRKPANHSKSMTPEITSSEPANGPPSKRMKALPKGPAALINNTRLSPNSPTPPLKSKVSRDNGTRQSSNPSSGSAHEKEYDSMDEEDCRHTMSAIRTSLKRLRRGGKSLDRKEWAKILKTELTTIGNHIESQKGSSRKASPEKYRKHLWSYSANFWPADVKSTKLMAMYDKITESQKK

Chain of Protein translocase subunit SecA (Escherichia coli (strain K12)) (P10408 whole entry): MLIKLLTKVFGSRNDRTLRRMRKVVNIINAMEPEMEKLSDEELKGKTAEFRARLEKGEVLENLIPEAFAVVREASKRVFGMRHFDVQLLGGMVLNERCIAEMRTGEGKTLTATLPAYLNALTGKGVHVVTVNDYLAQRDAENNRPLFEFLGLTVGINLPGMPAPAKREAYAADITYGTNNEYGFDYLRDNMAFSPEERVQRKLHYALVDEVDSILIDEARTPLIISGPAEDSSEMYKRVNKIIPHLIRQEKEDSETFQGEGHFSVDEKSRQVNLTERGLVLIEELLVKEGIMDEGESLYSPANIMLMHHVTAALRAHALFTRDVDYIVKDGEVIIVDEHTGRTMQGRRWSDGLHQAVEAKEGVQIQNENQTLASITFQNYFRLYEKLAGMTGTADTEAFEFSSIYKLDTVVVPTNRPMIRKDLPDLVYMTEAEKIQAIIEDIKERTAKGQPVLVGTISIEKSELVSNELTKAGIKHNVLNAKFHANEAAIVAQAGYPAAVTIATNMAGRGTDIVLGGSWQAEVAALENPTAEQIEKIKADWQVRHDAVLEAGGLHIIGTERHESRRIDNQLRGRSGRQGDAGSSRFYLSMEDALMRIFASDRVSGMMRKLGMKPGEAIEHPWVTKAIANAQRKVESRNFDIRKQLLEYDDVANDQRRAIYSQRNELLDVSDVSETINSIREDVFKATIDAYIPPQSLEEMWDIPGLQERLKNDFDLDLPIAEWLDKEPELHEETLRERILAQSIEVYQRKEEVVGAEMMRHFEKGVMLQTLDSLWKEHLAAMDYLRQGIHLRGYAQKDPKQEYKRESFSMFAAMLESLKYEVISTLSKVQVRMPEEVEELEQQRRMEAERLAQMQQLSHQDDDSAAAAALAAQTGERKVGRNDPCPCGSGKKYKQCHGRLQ

CCc1cc(N2CCSCC2)n2nc(C)c(C)c2n1
Percent Effect [1]: -2.37%
Percent Effect [2]: 5.33%
Percent Effect [3]: 2.1%
Percent Effect [4]: 4.26%
Percent Effect (Trypanosoma cruzi): -4.97%
Percent Effect [5]: 1.04%
Percent Effect [6]: 26.7%
Percent Effect (Homo sapiens): 15.8%
Percent Effect [7]: -2.73%
Percent Effect [8]: 6.17%
Percent Effect [9]: -6.13%

CC(=O)c1ccc(N2CCCC(CO)(CCOc3ccccc3)C2)nc1 (stereo not given)
Percent Effect [1]: -1.73%
Percent Effect [2]: 10.4%
Percent Effect [3]: 4.96%
Percent Effect [4]: 15.7%
Percent Effect (Trypanosoma cruzi): 6.39%
Percent Effect [5]: -22.1%
Percent Effect [6]: 19.5%
Percent Effect (Homo sapiens): 65.7%
Percent Effect [7]: 5.38%
Percent Effect [8]: 16.1%
Percent Effect [9]: -2.3%

Cc1ccc(S(=O)(=O)NC(=O)c2cccc(OCC(N)=O)c2)s1
Percent Effect [1]: -3.68%
Percent Effect [2]: 20.2%
Percent Effect [3]: -5.82%
Percent Effect [4]: -5.61%
Percent Effect (Trypanosoma cruzi): 0.0944%
Percent Effect [5]: 4.18%
Percent Effect [6]: 12%
Percent Effect (Homo sapiens): 4.54%
Percent Effect [7]: 6.4%
Percent Effect [8]: 13.9%
Percent Effect [9]: -5.68%

COc1c(C)cnc(CN2CCC(C(=O)N(C)C)CC2)c1C
Percent Effect [1]: -5.69%
Percent Effect [2]: 5.2%
Percent Effect [3]: 0.364%
Percent Effect [4]: 10.3%
Percent Effect (Trypanosoma cruzi): 2.81%
Percent Effect [5]: 1.42%
Percent Effect [6]: 9.46%
Percent Effect (Homo sapiens): -0.558%
Percent Effect [7]: 1.94%
Percent Effect [8]: 7.32%
Percent Effect [9]: -6.93%

CCN(C)S(=O)(=O)N(CC)Cc1ccc2c(c1)OCO2
Percent Effect [1]: -5.09%
Percent Effect [2]: 15.6%
Percent Effect [3]: 0.454%
Percent Effect [4]: 4.35%
Percent Effect (Trypanosoma cruzi): -4.49%
Percent Effect [5]: 1.42%
Percent Effect [6]: 8.11%
Percent Effect (Homo sapiens): 11.3%
Percent Effect [7]: 4.85%
Percent Effect [8]: 19.5%
Percent Effect [9]: -8.91%
